Sm TGR block – S. mansoni TGR enzyme inhibition. hit rate 3% among 360,000. Q962Y6. purified TGR, DTNB reduction, TNB absorbance 405 nm. Potency, µM (highest dose often 114 µM), without a hit: at the top dose activity change, negative = inhibition, most hits filed as inhibitors. AID 485364; further: on the % scale 0 is the no-effect control and ±100 the full control effect; nearly all actives have a fitted effect of over 60% in size
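First, TGR (20 nM dispensed) and NADPH were mixed with compound. Second, a 15 min room-temperature incubation followed. Third, further NADPH and then DTNB were added to start the reaction. Finally, TNB absorbance was monitored kinetically.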
AmpC no deterg – blocks E. coli AmpC beta-lactamase in detergent-free assay; hit rate 0.52% among 330,000; P00811; AmpC nitrocefin hydrolysis, absorbance 480 nm, 0.0001% Triton; Potency, µM (series often up to 57.1 µM), for the others: at the highest dose activity change, negative = inhibition, most hits filed as inhibitors; AID 485341;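 further: plate controls were no compound for no effect and no enzyme for full effect; nearly all actives have a fitted effect of over 20% in size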
Target sequence (P00811 whole entry, looked up): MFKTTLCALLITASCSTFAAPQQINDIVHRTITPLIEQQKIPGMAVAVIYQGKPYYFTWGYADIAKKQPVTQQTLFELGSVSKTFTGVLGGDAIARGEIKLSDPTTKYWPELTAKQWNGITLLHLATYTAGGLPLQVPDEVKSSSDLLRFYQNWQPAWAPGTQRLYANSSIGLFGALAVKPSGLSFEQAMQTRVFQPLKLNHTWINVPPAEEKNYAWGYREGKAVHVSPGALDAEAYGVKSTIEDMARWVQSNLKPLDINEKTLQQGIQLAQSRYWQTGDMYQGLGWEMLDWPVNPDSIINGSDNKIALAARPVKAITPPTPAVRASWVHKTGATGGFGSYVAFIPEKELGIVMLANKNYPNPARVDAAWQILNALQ
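20 mM phosphate pH 7.0 + 0.01% (detergent screen) or 0.0001% Triton X-100; 5.3 nM AmpC reagent; cpd preinc 15 min RT; nitrocefin (800 uM stock) to start; A480 q20 s × 4 min; Activity was normalised to no-enzyme and no-compound control wells.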
SARS PLpro yeast – SARS-CoV PLP inhibition in yeast | S. cerevisiae expressing SARS-CoV PLpro, growth rescue | Potency, µM (series often up to 32.9 µM), for inactives: at the highest dose activity, positive = growth rescue, hits mostly activators | hit rate 0.19% among 330,000 | AID 485353; calls by dose curve; further: 0% is about no effect; nearly all actives have a fitted effect of over 55% in size
Pf growth 96h – inhibits malaria parasite growth, 96 h | hit rate 6.9% among 320,000 | Potency, µM (top dose mostly 28.7 µM), inactives show at the top dose activity change, negative = inhibition, most hits filed as inhibitors | P. falciparum luciferase reporter growth, 96 h; further: on the % scale 0 is the no-effect control and ±100 the full control effect
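Infected RBCs, 2% Hct / 0.05% parasitemia final; luciferase-reporter P. falciparum; cpd 96 h, 37 C, 5% CO2; luciferase detection reagent; luminescence.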
AmpC inh detg – blocks E. coli AmpC beta-lactamase in detergent assay; P00811; AmpC hydrolysis of nitrocefin, absorbance 480 nm, 0.01% Triton; AID 485294; hit rate 0.041% among 370,000; Potency, µM (top dose mostly 114 µM), inactives show at the top dose activity change, negative = inhibition, most hits filed as inhibitors;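 further: 0% = no-compound wells and -100% = no-enzyme wells; nearly all actives have a fitted effect of over 25% in size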
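AmpC (5.3 nM in the dispensed reagent) in 20 mM phosphate pH 7.0 with 0.01% (detergent screen) or 0.0001% Triton X-100 was preincubated with compounds for 15 min at room temperature. Nitrocefin was then added from an 800 uM solution, and hydrolysis was followed at 480 nm.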
Pf growth 48h – inhibits P. falciparum growth in the first generation, 48 h; P. falciparum luciferase growth in erythrocytes, 48 h; Potency, µM (doses to about 28.7 µM), without a hit: top-dose activity change, negative = inhibition, hits mostly inhibitors; hit rate 5.9% among 310,000; AID 504832; further: on the % scale 0 is the no-effect control and ±100 the full control effect
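Read-out is firefly luciferase luminescence from an integrated reporter in P. falciparum, so falling signal marks reduced parasite growth. Infected erythrocytes were at 2% hematocrit and 0.1% parasitemia (final) in Albumax-supplemented RPMI 1640.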
Numbers without * were called inactive; [ ] = remark or other dose. Shown are actives, neighbours in structure and some others; about 12% of the full set was active somewhere. Unless noted, the call rests on the fitted dose curve; in most records, active means well fitted curve in the direction sought with a large enough effect; inconclusive means small, poorly fitted or top-dose-only effect, or another doubt; inactive means no such curve, though single readings can be large; an effect the other way counts as inactive or inconclusive. Potency means the concentration at half of the fitted maximal effect.

What do the screens show for `COc1ccc(NC(=O)CSc2oc(-c3cccs3)nc2S(=O)(=O)c2ccccc2)c(OC)c1`?
Sm TGR block: -34.3%; AmpC inh detg: -1.6%

How did O=c1[nH]cc(F)c(=O)[nH]1 do in these assays?
Sm TGR block: -0.4%; AmpC no deterg: -19.2%; SARS PLpro yeast: -59.3%; Pf growth 96h: 4.65µM*; AmpC inh detg: -7.1%; Pf growth 48h: 6.57µM*

How did CCN1CCN(c2cc(C)c3cc(NC(=S)NCCN(C)C)ccc3n2)CC1 do in these assays?
Sm TGR block: -10.5%; AmpC no deterg: -10.4%; SARS PLpro yeast: -0.9%; Pf growth 96h: 70.0%; AmpC inh detg: -1.1%; Pf growth 48h: inconclusive

What do the screens show for `COc1cccc(C(=O)N2c3ccccc3Sc3ccccc32)c1`?
Sm TGR block: 1.8%; AmpC no deterg: -0.3%; SARS PLpro yeast: -17.3%; Pf growth 96h: 102.2%; AmpC inh detg: 6.2%; Pf growth 48h: 10.4µM*

How did COc1ccc(N2CCN(C(c3cc(OC)ccc3OC)c3nnnn3Cc3ccco3)CC2)cc1 (centres undefined) do in these assays?
Sm TGR block: -32.0%; AmpC no deterg: 57.8%; SARS PLpro yeast: -7.3%; Pf growth 96h: inconclusive; AmpC inh detg: -1.4%; Pf growth 48h: 13.1µM*

How did Cc1ccc(/C=c2\sc3nc(-c4cccnc4)nn3c2=O)cc1 do in these assays?
Sm TGR block: 0.9%; AmpC no deterg: -18.1%; SARS PLpro yeast: -5.7%; Pf growth 96h: inconclusive; AmpC inh detg: -0.5%; Pf growth 48h: -1.6%

What do the screens show for `C=CCn1c(SCC(=O)Nc2cc(C)on2)nc2sc(C)c(C)c2c1=O`?
Sm TGR block: 0.0%; AmpC no deterg: -16.0%; SARS PLpro yeast: 4.5%; Pf growth 96h: -19.2%; AmpC inh detg: -6.6%

How did COc1ccc(-c2cc(-c3ccccc3)nc3c2COc2ccc(F)cc2-3)cc1 do in these assays?
Sm TGR block: 8.5%; AmpC inh detg: -3.0%

How did COc1ccc(CC(=O)OCCN(C)C)cc1 do in these assays?
Sm TGR block: 0.8%; AmpC no deterg: -6.7%; SARS PLpro yeast: 5.6%; Pf growth 96h: 115.1%; AmpC inh detg: inconclusive

What do the screens show for `CN(CCCC(=O)NCc1ccc2c(c1)OCO2)S(=O)(=O)c1ccc([N+](=O)[O-])cc1`?
Sm TGR block: -20.0%; AmpC no deterg: 23.7%; SARS PLpro yeast: 2.3%; Pf growth 96h: 3.0%; AmpC inh detg: -0.4%; Pf growth 48h: inconclusive

Results for CCCSCCCNC(=O)CN1C(=O)COc2ccc(S(=O)(=O)N3CCC(C)CC3)cc21 ?
Sm TGR block: 5.62µM*; AmpC inh detg: 9.3%

Results for CCOC(=O)N1CCN(C(=O)c2oc3ccc(S(=O)(=O)N4CCCCC4)cc3c2C)CC1 ?
Sm TGR block: -5.8%; AmpC no deterg: 115.0%; SARS PLpro yeast: 3.8%; AmpC inh detg: -0.1%; Pf growth 48h: inconclusive

Results for Cn1cc([N+](=O)[O-])c(C(=O)NCc2cc3cc(Cl)ccc3[nH]2)n1 ?
Sm TGR block: 6.3%; AmpC no deterg: -18.8%; SARS PLpro yeast: -0.6%; Pf growth 96h: 4.0%; AmpC inh detg: inconclusive; Pf growth 48h: -10.6%

What do the screens show for `Cc1cccc(NC(=O)c2ccc(-n3c(C)nnc3C)cc2)c1`?
Sm TGR block: 10.0%; AmpC inh detg: 8.2%

What do the screens show for `O=C(CN1C(=O)C2CCCCN2c2ccc(C(=O)N3CCCC3)cc21)NCc1cccc(Cl)c1` (centres undefined)?
Sm TGR block: -6.5%; AmpC inh detg: -6.5%

Results for Cc1ccc(N2CCN(C(=O)c3cc4cc5ccc(C)cc5nc4s3)CC2C)cc1 (centres undefined) ?
Sm TGR block: 0.4%; AmpC inh detg: 10.6%

Results for CCC(=O)Nc1ccc(-c2nnc(SCc3ccc(C(=O)Nc4nccs4)cc3)n2CC)cc1 ?
Sm TGR block: 12.8%; AmpC no deterg: 26.7%; SARS PLpro yeast: -7.5%; Pf growth 96h: 5.3%; AmpC inh detg: 11.0%; Pf growth 48h: 7.38µM*

What do the screens show for `CCN(CC)P(=O)(Nc1ccc([N+](=O)[O-])cc1)c1c(C)nn(CCC#N)c1NC(=O)c1ccc(Cl)cc1Cl` (centres undefined)?
Sm TGR block: -7.6%; AmpC no deterg: -16.3%; SARS PLpro yeast: 2.8%; Pf growth 96h: 7.38µM*; AmpC inh detg: 3.4%; Pf growth 48h: 7.38µM*

Results for COc1ccc(/C=N/NC(=O)c2ccc(Cn3cc([N+](=O)[O-])cn3)o2)cc1O ?
Sm TGR block: -26.2%; AmpC no deterg: -13.9%; SARS PLpro yeast: -2.3%; AmpC inh detg: inconclusive; Pf growth 48h: 18.3%

What do the screens show for `Cc1ccc(Cl)cc1NC(=O)C1CCCN(S(=O)(=O)c2cccc3cccnc23)C1` (centres undefined)?
Sm TGR block: -9.6%; AmpC inh detg: -8.5%

What do the screens show for `Cc1ccc(C(C(=O)NCc2ccco2)N(C(=O)Cn2nnc3ccccc32)c2ccccc2)o1` (centres undefined)?
Sm TGR block: 50.1µM*; AmpC no deterg: -11.6%; SARS PLpro yeast: 10.0%; Pf growth 96h: 14.7%; AmpC inh detg: inconclusive; Pf growth 48h: inconclusive

How did Cn1c(=O)oc2cc(S(=O)(=O)NCCN3CCc4ccccc4C3)ccc21 do in these assays?
Sm TGR block: 3.6%; AmpC no deterg: -24.6%; SARS PLpro yeast: inconclusive; Pf growth 96h: 8.28µM*; AmpC inh detg: -3.4%; Pf growth 48h: 13.6%

Results for O=C(OC(C(=O)Nc1ccc(Cl)cc1C(F)(F)F)c1ccccc1)c1c(Cl)cccc1Cl (centres undefined) ?
Sm TGR block: 5.9%; AmpC no deterg: -17.4%; SARS PLpro yeast: -3.2%; Pf growth 96h: 0.0%; AmpC inh detg: -7.4%; Pf growth 48h: 11.7µM*

What do the screens show for `Cc1ccc(S(=O)(=O)Nc2cccc(CP(=O)(c3ccccc3)c3ccccc3)c2)cc1`?
Sm TGR block: 3.8%; AmpC no deterg: -4.6%; SARS PLpro yeast: 0.4%; Pf growth 96h: 9.28µM*; AmpC inh detg: 5.4%; Pf growth 48h: 3.29µM*

What do the screens show for `CC1CCCN(c2nc3c(-c4ccc(Cl)cc4)nnn3c3ccccc23)C1` (centres undefined)?
Sm TGR block: 2.9%; AmpC inh detg: 8.8%

How did Cc1ccc(NC(=O)CC2Oc3ccc(C)cc3NC2=O)cc1 (centres undefined) do in these assays?
Sm TGR block: 0.7%; AmpC no deterg: -16.6%; SARS PLpro yeast: 10.6%; Pf growth 96h: 305.1%; AmpC inh detg: -0.6%
